dFosB act – activators of delta FosB homodimer, primary screen, biochemical, fluorescence polarization, TAMRA-CDK5 oligo, single point | Protein FosB (Mus musculus), P13346 | purified delta FosB; percent of positive-control signal above neutral wells | activation, % at 25 µM | actives 0.99% (n = 340,000) | AID 493131, 2011;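 active = mean activation above about 17%, with every replicate also reaching it, limit read from the data, passing the limit was not always enough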
NALP1 inh – NALP1 inflammasome inhibitors in reconstituted yeast, colorimetric, S. cerevisiae, triplicate retest; S. cerevisiae NALP1/ASC/caspase-1 growth, X-gal OD620, 72 h; AID 2071, 2009; actives 0.61% (n = 280,000); inhibition, % at 10 µM; in the data active = inhibition mostly above about 24%, no sharp cut-off; inactive = mostly below about 32%
EBNA-1 inh – EBNA-1 DNA-binding inhibitors, primary screen, biochemical, fluorescence polarization. actives 0.34% (n = 300,000). inhibition, % at 14.8 µM. AID 1950, 2009; in the data active = inhibition above about 28%
ZTA DNA inh – blocks Epstein-Barr virus ZTA, an EBNA-1 counter-screen. P03206. ZTA-DNA binding, fluorescence polarization. inhibition, % at 11 µM. actives 0.15% (n = 320,000); in the data active = inhibition above about 33%
Target sequence (P03206 whole entry, looked up): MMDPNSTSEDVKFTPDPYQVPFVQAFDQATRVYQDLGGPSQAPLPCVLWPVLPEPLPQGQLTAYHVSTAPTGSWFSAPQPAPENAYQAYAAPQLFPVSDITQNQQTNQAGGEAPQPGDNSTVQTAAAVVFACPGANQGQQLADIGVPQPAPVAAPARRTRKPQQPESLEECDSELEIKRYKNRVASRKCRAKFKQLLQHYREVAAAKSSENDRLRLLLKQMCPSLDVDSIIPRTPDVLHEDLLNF
NLRP3 yeast inh – NALP3 inflammasome inhibitors in reconstituted yeast, primary screen, luminescence, uHTS | Yeast reconstituted NLRP3/ASC/caspase-1, beta-gal luminescence, 24 h | inhibition, % at 10 µM | actives 0.39% (n = 330,000) | AID 2825, 2010;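 active = inhibition of 50% or more; inactive = inhibition below 50%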
PolyA inhibitor – polyadenylation inhibitors in yeast reporter cells, primary screen, luminescence, S. cerevisiae. actives 0.02% (n = 300,000). S. cerevisiae SKY197-pL101 polyadenylation reporter, beta-gal luminescence; efflux-impaired pdr1/pdr3 knockout yeast; score 100 = 6 SD above DMSO. activity score, % at 12 µM. AID 1875, 2009;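 active = lowest replicate activity score at least 50, where 100 means six control SD above control mean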;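 note: yeast exposed to compound for 9 h at 30 °C; higher score means more reporter readthrough which indicates perturbed polyadenylation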
A number is an active result; . = inactive; ? = inconclusive; / = no result given. Most compounds without a hit are left out; they make up all but 2.2% or so of the library.

SMILES	dFosB act	NALP1 inh	EBNA-1 inh	ZTA DNA inh	NLRP3 yeast inh	PolyA inhibitor
CCOc1ccc(S(=O)(=O)NCc2ccccn2)cc1	.	41.5	.	.	.	.
Cc1cc(C)n(C(C[N+](=O)[O-])c2ccc(Cl)cc2)n1 (centres undefined)	.	101.0	.	.	.	.
O=C(Oc1c(-c2ccccc2)c(=O)n2c3c(cccc13)CC2)c1cccc([N+](=O)[O-])c1	.	.	.	.	.	67.1
COc1cc(CC(=O)N2CCN(S(=O)(=O)c3ccc(C)cc3)CC2)cc(OC)c1OC	.	/	/	/	.	/
COc1ccc(NC(=O)C2CC(=O)n3c(nc4ccccc43)N2)cc1 (centres undefined)	34.5	/	.	.	.	.
COc1cccc(C(C)=C2SC(=S)NC2=O)c1	.	/	/	/	/	/
O=[N+]([O-])c1cccnc1N1CCC(c2cc(-c3ccc(Cl)cc3)n[nH]2)CC1	.	40.3	.	.	.	.
COc1ccc(C(=O)C2CCCN(C(=O)c3cc(C4CC4)[nH]n3)C2)c(C)c1 (centres undefined)	.	.	.	.	.	.
NC(=O)CN1C(=O)NC2(CCCc3ccccc32)C1=O (centres undefined)	.	44.9	.	.	.	.
CNC(=S)N(CCc1c(C)[nH]c2ccc(F)cc12)Cc1cccnc1	.	.	.	.	.	.
CC(=NNC(=S)N1CCN(c2ccccn2)CC1)c1nccs1	.	/	/	/	/	/
OC(c1ccccc1)(c1ccccc1)c1nccc2ccccc12	.	/	/	/	/	/
Cc1ccc(S(=O)(=O)Nc2cccc3cccnc23)c([N+](=O)[O-])c1	.	.	.	.	.	72
Cc1ccc(C(=O)Nc2ccccc2N2CCCC2)cc1	.	.	.	.	.	.
O=C(COC(=O)c1ccccc1Br)NCCC1=CCCCC1	.	38	.	.	.	.
CCOCCCNC(=O)c1ccc(OC)cc1	.	27.6	.	.	.	.
O=C(Nc1ccc(Cl)cc1F)C1CC(=O)N(Cc2ccco2)C1 (centres undefined)	.	/	/	/	.	/
CCCCCN=C(N)N/N=C/c1c[nH]c2ccc(OC)cc12	17.7	/	.	.	.	.
COCCNc1nc2c(c(=O)[nH]c(=O)n2C)n1CCCc1ccccc1	.	.	.	.	.	.
COC(=O)c1sc(NC(=O)COc2cccc(C)c2)nc1C	.	.	.	.	.	.
COCCCNC(=O)c1ccc2c(c1)OCO2	.	.	.	.	.	.
NCCNc1ccc(C(=O)N2c3ccccc3Sc3ccccc32)cc1[N+](=O)[O-]	53.8	.	.	.	.	.
Cc1ccccc1-c1nn(-c2ccc(F)cc2F)cc1CNCCCO	.	19.8	.	.	.	.
Cc1cccc(CNC(=O)c2ccc(NC(=O)C3=CSCCO3)cc2)c1	.	.	.	.	.	.
O=C(NCCC1=CCCCC1)c1cc(S(=O)(=O)N2CCOCC2)ccc1Cl	.	/	.	.	.	.
SMILES	dFosB act	NALP1 inh	EBNA-1 inh	ZTA DNA inh	NLRP3 yeast inh	PolyA inhibitor
CN(C)c1ccc(/C=C(\C#N)C(=O)c2ccccc2)cc1	.	37	.	.	/	.
Cc1c(CN(C)C)c2c(n1Cc1ccccc1)C(=O)c1ccc(Br)cc1-2	18.6	.	.	.	.	.
CN(C)CCNC(=O)/C(=C/c1ccc(-c2ccc(Cl)cc2)o1)NC(=O)c1ccccc1	19.7	.	.	.	/	.
c1coc(-c2nc(-c3ccco3)c(-c3ccco3)nc2-c2ccco2)c1	.	.	38	76	.	.
NS(=O)(=O)c1ccc(CCNC(=O)Cc2cccs2)cc1	.	.	.	.	.	.
O=C(NCc1ccc(Cl)cc1)c1cc2ccccc2oc1=O	.	.	/	/	.	?
